Test results: the supplement of paper PMC11732987, “Enantioselective OTUD7B fragment discovery through chemoproteomics screening and high-throughput optimisation” (Communications Chemistry, 2025)

Assays:
Assay in all cases: log2 ratio of Biotin-Ahx-Ub-VS probe labelling (fragment/DMSO); higher = less target engagement (more negative = stronger competition), active = hit call of the paper (q ≤ 0.05, log2 ratio ≤ -1)
Conditions in all cases: compound concentration: 200 uM; treatment time: 3 h
USP34 = USP34 (UniProt Q70CQ2)
Outline: (§1)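 Triplicate samples of HEK293T lysate, 495 µg each, received fragment at 200 µM or vehicle for 3 h, followed by Biotin-Ahx-Ub-VS (0.5 µM final) for 1 h. After NeutrAvidin enrichment of labelled DUBs and LysC/trypsin digestion, peptides were run by diaPASEF LC-MS/MS. The values are average log2 fragment/vehicle ratios from global-median-normalised Spectronaut label-free quantities, tested by unpaired t-test on proteins having ≥2 unique peptides.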

USP36 = biological target: T1, USP36 (UniProt Q9P275)
T1 sequence (whole entry): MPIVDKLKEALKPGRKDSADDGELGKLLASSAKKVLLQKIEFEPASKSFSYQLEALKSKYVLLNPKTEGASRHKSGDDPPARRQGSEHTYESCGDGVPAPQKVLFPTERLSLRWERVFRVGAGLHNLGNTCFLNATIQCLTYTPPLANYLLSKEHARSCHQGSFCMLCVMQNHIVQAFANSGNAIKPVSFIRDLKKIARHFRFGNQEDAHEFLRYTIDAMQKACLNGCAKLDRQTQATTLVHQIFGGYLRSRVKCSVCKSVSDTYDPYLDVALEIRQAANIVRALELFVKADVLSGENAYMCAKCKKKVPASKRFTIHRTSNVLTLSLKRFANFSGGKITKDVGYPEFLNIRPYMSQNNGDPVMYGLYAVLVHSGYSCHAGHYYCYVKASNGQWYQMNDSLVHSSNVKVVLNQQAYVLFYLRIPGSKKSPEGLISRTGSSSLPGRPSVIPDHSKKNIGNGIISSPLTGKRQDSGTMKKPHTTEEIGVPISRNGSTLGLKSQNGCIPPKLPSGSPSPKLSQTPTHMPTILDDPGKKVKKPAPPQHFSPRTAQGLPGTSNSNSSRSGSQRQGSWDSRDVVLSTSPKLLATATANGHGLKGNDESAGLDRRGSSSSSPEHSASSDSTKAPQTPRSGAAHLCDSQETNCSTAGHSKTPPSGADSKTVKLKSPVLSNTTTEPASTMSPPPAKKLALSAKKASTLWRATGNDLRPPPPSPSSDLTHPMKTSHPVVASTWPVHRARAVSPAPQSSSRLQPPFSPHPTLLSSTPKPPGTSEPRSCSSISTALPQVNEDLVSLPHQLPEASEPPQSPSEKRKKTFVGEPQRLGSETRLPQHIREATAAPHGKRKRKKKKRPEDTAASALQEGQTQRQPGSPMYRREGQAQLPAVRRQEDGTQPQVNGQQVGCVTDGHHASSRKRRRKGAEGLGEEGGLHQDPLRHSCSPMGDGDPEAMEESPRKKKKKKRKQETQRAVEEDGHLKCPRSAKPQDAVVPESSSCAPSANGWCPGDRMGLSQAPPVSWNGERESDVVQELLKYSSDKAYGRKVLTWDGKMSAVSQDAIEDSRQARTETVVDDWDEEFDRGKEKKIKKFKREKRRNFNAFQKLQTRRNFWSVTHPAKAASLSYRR
Outline: as §1

USP38 = biological target: T2, USP38 (UniProt Q8NB14)
T2 sequence (whole entry): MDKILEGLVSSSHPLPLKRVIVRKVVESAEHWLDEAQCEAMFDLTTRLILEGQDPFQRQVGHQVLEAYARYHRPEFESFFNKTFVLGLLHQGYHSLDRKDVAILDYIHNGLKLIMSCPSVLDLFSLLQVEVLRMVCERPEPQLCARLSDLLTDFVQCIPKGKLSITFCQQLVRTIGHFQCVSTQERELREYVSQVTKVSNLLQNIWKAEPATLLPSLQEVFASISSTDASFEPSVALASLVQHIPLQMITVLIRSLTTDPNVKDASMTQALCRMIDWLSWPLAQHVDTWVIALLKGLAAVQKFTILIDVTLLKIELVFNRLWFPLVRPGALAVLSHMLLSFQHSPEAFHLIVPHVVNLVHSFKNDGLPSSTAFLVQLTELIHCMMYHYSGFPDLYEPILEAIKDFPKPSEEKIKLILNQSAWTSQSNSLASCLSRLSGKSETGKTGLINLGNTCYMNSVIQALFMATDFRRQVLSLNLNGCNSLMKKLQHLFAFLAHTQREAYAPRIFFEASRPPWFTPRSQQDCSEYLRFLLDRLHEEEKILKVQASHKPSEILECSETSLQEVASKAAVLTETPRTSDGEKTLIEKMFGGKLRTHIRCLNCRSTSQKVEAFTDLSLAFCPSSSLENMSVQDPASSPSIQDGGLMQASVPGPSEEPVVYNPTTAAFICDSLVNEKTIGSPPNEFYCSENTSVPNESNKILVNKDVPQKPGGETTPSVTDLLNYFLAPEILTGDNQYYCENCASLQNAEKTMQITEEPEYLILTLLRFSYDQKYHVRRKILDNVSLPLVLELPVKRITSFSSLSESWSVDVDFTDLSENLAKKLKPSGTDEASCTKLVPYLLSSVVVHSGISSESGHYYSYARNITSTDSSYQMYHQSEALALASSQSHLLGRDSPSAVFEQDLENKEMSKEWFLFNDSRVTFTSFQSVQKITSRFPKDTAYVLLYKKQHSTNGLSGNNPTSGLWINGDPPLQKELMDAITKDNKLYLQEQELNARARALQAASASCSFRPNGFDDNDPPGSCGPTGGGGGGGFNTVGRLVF
Outline: as §1

USP39 = biological target: T3, USP39 (UniProt Q53GS9)
T3 sequence (whole entry): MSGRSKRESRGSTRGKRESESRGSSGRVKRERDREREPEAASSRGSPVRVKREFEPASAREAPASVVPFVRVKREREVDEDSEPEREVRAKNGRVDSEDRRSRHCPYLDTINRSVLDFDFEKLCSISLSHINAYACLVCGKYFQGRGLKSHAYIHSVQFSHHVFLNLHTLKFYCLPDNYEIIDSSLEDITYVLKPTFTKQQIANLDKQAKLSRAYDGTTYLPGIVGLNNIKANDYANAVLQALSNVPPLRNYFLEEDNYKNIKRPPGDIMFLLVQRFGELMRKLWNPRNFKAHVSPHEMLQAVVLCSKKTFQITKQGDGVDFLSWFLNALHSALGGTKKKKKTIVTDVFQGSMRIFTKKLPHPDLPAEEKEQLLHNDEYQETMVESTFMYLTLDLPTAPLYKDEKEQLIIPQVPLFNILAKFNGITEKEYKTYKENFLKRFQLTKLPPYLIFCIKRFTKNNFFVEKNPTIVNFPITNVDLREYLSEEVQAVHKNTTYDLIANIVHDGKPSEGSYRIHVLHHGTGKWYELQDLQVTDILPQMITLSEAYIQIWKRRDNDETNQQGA
Outline: as §1

USP4 = biological target: T4, USP4 (UniProt Q13107)
T4 sequence (whole entry): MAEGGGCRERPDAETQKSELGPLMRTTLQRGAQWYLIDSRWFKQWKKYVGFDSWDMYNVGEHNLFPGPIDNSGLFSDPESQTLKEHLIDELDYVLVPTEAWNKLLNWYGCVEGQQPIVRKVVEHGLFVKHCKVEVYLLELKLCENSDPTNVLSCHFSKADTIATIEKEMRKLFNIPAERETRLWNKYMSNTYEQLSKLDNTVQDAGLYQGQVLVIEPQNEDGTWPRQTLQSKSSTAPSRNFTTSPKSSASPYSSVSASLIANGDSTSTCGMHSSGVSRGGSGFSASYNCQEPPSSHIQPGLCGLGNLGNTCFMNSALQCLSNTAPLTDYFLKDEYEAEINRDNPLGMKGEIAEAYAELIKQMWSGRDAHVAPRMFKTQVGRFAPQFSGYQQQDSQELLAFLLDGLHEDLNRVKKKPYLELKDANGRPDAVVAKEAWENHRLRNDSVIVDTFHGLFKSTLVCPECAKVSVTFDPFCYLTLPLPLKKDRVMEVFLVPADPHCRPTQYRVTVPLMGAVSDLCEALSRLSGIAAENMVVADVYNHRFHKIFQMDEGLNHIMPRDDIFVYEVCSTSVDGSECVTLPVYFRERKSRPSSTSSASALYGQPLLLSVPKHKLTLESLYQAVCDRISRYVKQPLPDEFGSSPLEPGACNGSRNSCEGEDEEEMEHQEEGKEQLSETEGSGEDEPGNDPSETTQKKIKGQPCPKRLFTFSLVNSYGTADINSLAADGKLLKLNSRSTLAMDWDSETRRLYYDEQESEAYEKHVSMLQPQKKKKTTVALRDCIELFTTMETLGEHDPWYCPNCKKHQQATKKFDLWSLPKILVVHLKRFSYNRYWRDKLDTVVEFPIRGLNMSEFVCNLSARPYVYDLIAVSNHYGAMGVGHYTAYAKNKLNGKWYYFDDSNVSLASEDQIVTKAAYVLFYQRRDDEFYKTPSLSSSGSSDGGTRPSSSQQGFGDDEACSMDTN
Outline: as §1

Measured: log2 ratio of Biotin-Ahx-Ub-VS probe labelling

USP34, sequence (Q70CQ2 whole entry, the tested form may be a part): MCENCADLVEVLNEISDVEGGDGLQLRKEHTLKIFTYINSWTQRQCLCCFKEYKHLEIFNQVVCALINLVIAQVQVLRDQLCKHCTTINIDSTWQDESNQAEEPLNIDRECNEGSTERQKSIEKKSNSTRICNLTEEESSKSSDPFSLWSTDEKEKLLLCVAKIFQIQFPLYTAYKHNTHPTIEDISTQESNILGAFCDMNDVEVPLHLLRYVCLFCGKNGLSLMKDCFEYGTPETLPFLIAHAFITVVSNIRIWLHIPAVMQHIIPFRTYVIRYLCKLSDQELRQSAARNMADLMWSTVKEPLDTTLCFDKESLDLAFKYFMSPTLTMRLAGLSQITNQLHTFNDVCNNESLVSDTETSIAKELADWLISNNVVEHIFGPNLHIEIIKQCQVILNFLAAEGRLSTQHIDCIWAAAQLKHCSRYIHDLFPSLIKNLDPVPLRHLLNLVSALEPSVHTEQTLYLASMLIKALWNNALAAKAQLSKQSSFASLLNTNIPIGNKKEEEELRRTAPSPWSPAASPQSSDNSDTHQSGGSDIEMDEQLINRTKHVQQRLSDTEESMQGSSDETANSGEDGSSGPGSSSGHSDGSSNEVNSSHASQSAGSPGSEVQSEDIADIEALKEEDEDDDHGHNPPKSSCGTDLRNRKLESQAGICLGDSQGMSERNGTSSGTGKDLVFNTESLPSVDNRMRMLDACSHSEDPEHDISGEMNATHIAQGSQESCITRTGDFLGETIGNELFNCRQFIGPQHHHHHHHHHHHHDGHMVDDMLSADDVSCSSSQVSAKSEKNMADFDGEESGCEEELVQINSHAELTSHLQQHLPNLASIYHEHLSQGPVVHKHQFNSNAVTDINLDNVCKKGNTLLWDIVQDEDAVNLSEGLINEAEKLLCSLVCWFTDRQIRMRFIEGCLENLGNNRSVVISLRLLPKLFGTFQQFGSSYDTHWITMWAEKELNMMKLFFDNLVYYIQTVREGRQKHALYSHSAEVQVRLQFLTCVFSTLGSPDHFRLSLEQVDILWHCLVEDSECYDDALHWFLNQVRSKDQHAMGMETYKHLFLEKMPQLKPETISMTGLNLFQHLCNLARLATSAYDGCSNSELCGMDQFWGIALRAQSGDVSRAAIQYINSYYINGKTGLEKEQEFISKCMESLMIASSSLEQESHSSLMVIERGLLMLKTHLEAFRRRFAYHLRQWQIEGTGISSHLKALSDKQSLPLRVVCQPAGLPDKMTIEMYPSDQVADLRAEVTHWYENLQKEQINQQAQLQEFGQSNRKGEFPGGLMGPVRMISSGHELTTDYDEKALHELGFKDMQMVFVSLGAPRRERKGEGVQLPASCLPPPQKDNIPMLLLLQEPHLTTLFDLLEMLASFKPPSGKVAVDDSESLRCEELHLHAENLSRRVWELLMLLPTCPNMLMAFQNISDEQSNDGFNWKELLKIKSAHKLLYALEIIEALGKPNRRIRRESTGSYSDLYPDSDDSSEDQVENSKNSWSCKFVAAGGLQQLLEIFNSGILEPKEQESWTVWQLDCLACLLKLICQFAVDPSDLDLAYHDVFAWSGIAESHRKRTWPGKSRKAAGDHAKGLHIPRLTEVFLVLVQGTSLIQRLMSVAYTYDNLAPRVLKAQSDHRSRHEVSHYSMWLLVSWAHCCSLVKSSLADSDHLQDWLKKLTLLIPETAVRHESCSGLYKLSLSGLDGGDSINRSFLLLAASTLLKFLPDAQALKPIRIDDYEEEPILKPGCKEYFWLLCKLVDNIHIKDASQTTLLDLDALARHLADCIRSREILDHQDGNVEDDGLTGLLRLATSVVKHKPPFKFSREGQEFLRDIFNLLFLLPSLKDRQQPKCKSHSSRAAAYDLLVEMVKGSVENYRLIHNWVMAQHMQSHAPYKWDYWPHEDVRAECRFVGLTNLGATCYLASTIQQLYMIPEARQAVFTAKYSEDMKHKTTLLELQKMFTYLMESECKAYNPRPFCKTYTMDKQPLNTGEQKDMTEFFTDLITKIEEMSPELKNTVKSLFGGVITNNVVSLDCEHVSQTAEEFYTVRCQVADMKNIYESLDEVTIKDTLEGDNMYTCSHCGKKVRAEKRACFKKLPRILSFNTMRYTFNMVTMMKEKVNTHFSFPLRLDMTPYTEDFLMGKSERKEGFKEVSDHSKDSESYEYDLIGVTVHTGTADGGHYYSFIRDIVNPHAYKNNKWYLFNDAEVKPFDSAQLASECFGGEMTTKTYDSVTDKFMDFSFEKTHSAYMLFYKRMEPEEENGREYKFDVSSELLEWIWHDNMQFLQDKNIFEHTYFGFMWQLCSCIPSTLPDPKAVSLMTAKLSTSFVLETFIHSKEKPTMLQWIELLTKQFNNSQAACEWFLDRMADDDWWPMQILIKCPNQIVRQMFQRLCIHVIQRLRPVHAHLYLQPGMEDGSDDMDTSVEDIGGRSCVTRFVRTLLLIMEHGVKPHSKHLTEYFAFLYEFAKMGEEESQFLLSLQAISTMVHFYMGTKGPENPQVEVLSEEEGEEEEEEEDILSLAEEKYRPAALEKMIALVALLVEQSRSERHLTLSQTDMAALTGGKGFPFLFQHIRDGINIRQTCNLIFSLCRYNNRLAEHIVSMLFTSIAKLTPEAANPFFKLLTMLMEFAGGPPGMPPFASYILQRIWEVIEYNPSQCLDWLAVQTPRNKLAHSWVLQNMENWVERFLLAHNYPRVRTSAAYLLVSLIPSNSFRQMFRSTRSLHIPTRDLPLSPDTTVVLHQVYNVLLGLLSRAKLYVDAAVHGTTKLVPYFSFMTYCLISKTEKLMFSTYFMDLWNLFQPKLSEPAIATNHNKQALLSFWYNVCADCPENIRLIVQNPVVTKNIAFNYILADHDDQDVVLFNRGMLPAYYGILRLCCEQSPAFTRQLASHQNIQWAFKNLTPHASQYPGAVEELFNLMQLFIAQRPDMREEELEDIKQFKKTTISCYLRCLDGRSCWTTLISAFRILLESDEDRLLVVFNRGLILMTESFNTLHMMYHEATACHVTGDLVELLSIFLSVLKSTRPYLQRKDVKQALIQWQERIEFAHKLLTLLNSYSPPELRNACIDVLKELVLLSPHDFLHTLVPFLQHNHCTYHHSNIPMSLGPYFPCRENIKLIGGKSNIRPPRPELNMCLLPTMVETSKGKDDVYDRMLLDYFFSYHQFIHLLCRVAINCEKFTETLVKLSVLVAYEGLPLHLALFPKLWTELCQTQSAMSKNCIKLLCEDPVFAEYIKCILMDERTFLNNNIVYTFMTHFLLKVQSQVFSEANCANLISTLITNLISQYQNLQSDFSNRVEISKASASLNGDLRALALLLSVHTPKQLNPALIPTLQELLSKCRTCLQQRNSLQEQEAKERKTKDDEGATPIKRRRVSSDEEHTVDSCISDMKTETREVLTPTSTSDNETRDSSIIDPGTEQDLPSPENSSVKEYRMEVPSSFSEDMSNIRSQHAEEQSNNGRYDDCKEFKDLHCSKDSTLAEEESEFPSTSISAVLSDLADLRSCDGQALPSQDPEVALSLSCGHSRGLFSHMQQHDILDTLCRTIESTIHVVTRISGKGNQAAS

O=C(CCl)Nc1cccc2ncccc12
inactive: USP34 -0.104 | USP36 0.45 | USP38 0.13 | USP39 0.472 | USP4 0.0333
